# Hit rate of the full screen: of about 350,000 compounds, about 1,600 (0.46%) were called active.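 Rule for the calls: active = activation of at least 50%, plus an integration ratio under a set limit after plate pattern correction; inactive = the rest.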 For the sample, actives were picked, then their nearest neighbours and some compounds at random.
# Tested on: CRF-binding protein / CRF receptor 2 complex (human)
# Experiment: activators of CRF-R2 with CRF-BP – cell-based, HEK293, calcium dye fluorescence, uHTS, primary screen (AID 588473);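 note: plate controls were neutral control wells without compound for no effect and CRF at EC100 for full effect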
# Conditions: calcium dye fluorescence (FLIPR), at 13.2 µM, stronger effect = higher value, percent of saturating CRF peptide response
row,Compound,activation
1,Cc1cc2c(cc1C)[n+](C)cn2CC(O)COCC1CC=CCC1 (stereo unspecified),0.16% (inactive)
2,Cc1ccc(C(=O)N/C(=C\c2cccs2)C(=O)NCCc2ccccn2)cc1C,-0.29% (inactive)
3,CN1CCC(=O)N([C@H](CO)Cc2ccccc2)CC1,0.86% (inactive)
4,CCOc1cc(/C=N/NC(=O)c2c(C)nc3ccc(Cl)cn23)ccc1O,-0.91% (inactive)
5,O=C(Nc1cccc(Cl)c1)Nc1ccccc1NS(=O)(=O)c1cccs1,38.9% (inactive)
6,N#Cc1cccc(CSc2ncnc(N)n2)c1,-1.54% (inactive)
7,COc1ccccc1CNC(=O)c1cc(=O)c2ccccc2o1,-1.3% (inactive)
8,COc1ccccc1C(=O)Nc1ccccc1C(=O)Nc1ccccc1,0.57% (inactive)
9,CCC(=O)Nc1cc(C(F)(F)F)ccc1N1CCCC1,-0.05% (inactive)
10,C[n+]1ccc(/C=C/c2c[nH]c3ccccc23)cc1,61.1% (active)
11,CC1CN(Cc2ccccc2)C(=S)NC1=O (stereo unspecified),-2.85% (inactive)
12,CCCn1nc(NC(=O)C(C)C)c2cc3cc(OC)ccc3nc21,-3.44% (inactive)
13,CC1CCN(c2ccc3c(c2)S(=O)(=O)c2cc(C(=O)O)ccc2C3=O)CC1,3.35% (inactive)
14,CCCCCCCCNS(=O)(=O)CCNC1CCCCC1,-0.59% (inactive)
15,CCN(CC)c1ccc(C(=O)N/N=C(\C)c2cccc(OC)c2)cc1,0.09% (inactive)
16,CC1(C)SC2c3ccccc3C(=O)N2[C@@H]1C(=O)NCc1ccco1 (stereo partly specified),-0.83% (inactive)
17,COc1ccc([N+](=O)[O-])cc1NC(=O)CC1SC(=Nc2cccc(C)c2C)N(/N=C(\C)c2ccc(C)cc2)C1=O (stereo unspecified),-0.05% (inactive)
18,CC(c1cccnc1)N(CCN(C)C)C(=O)Nc1ccc(Cl)c(Cl)c1 (stereo unspecified),0.52% (inactive)
19,Cc1ccccc1NC(=O)C(C)c1ccc(-c2ccccc2)c(F)c1 (stereo unspecified),1.53% (inactive)
20,CCOC(=O)CSC1=N/C(=C/c2ccc(-n3cncn3)cc2)C(=O)N1C(C)=O,1.8% (inactive)
21,Cc1ccc(Nc2c(O)nc[nH]c2=O)cc1C,-0.7% (inactive)
22,CCOC(=O)C1=C(N)N2C(=O)C(C)SC2=C(C(=O)OCC)C1c1cc(OC)c(OC)c(OC)c1 (stereo unspecified),-0.18% (inactive)

row,Compound,activation
1,CC1COc2ccccc2N1S(=O)(=O)c1ccccc1 (stereo unspecified),2.38% (inactive)
2,Cc1ccc(S(=O)(=O)Nc2nc(CN3CCOCC3)nc3sc(C)c(C)c23)cc1,3.71% (inactive)
3,O=C(c1ccccc1)c1ccc(C(=O)N2CCN(c3ccccc3)CC2)cc1,0.4% (inactive)
4,COc1cccc(-c2nnc(NC(=O)c3ccc(S(=O)(=O)N(CC(C)C)CC(C)C)cc3)o2)c1,98.1% (active)
5,COc1ccc(-c2c(-c3cc(OC)cc(OC)c3)n(C)c3ccc(-c4ccn[nH]4)cc23)cc1,2.7% (inactive)
6,Cc1ccc2c(c1)nnc1nnc(SCC(=O)O)n12,187% (active)
7,COc1ccc2c(c1)C(=O)CC(c1ccccc1)O2 (stereo unspecified),-2.49% (inactive)
8,COc1cc([N+](=O)[O-])cc([N+](=O)[O-])c1NC(=O)N1CCOCC1,-0.3% (inactive)
9,CC(C)NS(=O)(=O)c1ccc(NC(=O)C2CCCCC2)cc1,1.98% (inactive)
10,Cc1nn(C)cc1/C=C1\CCC/C(=C\c2cn(C)nc2C)C1=O,0.2% (inactive)
11,CCNC(=S)N1CCN(S(=O)(=O)c2ccc(Cl)s2)CC1,3.39% (inactive)
12,CCOc1ccc(NCCC(=O)c2ccc3c(c2)OCO3)cc1,-0.43% (inactive)
13,COc1ccc(CCNC(=O)C(=O)NCC2OCCN2S(=O)(=O)c2cccs2)cc1OC (stereo unspecified),-0.25% (inactive)
14,CCN(CC)S(=O)(=O)c1ccc(Cl)c(C(=O)NC(C)C(c2cccs2)N2CCCC2)c1 (stereo unspecified),0.2% (inactive)
15,CC(C(=O)O)N1C(=O)c2cccc3cccc1c23 (stereo unspecified),-0.43% (inactive)
16,O=S(=O)(Nc1ccc(-c2ccc(N3CCOCC3)nn2)cc1)c1cc(Cl)ccc1Cl,0.21% (inactive)
17,Cc1nn(C(C)(C)C)c(OC(=O)CC(C)C)c1S(=O)(=O)c1ccccc1,4.7% (inactive)
18,Cc1cccc(C(=O)N2CCN(S(=O)(=O)N3CCCCC3)CC2)c1,-0.46% (inactive)
19,COc1ccccc1N(CC(=O)N1CCCCC1)S(=O)(=O)c1ccccc1,59.4% (active)
20,N#CC1(NC(=O)COC(=O)CCN=C2NS(=O)(=O)c3ccccc32)CCCCC1,8.71% (inactive)
21,Cc1cccn2c(=O)c(/C=C(\C#N)S(=O)(=O)c3ccc(Cl)cc3)c(N3CCC(C(N)=O)CC3)nc12,9.75% (inactive)
22,CN(CC(=O)Nc1ccc(C(N)=O)cc1)S(=O)(=O)c1ccc2c(c1)OCCO2,3.57% (inactive)

row,Compound,activation
1,COCCCNC(=O)C1CC(=O)N(CCc2ccccc2)C1 (stereo unspecified),-1.35% (inactive)
2,CC(C)(C)Nc1c(-c2cccs2)nc2ccccn12,-0.46% (inactive)
3,CN(Cc1cc2cc(F)ccc2[nH]1)Cc1nc(-c2cnccn2)no1,-0.56% (inactive)
4,CCOc1ccc2nc(/N=C/c3nc(-c4ccccc4)oc3O)sc2c1,191% (active)
5,C/C(=N\NC(=O)c1cc2c(s1)CCC(C)C2)c1cccnc1 (stereo unspecified),-0.26% (inactive)
6,CC1(C)O[C@H]2CC(=O)OCC23[C@H]2CC[C@@]4(C)[C@H](c5ccoc5)OC(=O)[C@H]5O[C@]54[C@]2(C)C(=O)C[C@@H]13 (stereo partly specified),1.6% (inactive)
7,CCCCN1CCNC1=S,-0.03% (inactive)
8,O=[N+]([O-])c1cc(S(=O)(=O)NCCc2ccccn2)ccc1Cl,1.07% (inactive)
9,COc1ccc(-c2onc3ccc(C(C)=O)cc23)cc1,100% (active)
10,Cc1nn(C)c(C)c1C(C)NC(=O)c1ccc(OC2CCN(Cc3ccccn3)CC2)cc1 (stereo unspecified),3.71% (inactive)
11,Cc1ccc(S(=O)(=O)/N=C2\C=C(NS(=O)(=O)c3ccc(C)cc3)C(=O)c3ccccc32)cc1,-2.69% (inactive)
12,CCC(C(=O)Nc1ccc(C(C)C)cc1)c1ccccc1 (stereo unspecified),84.3% (active)
13,Cc1noc(C)c1S(=O)(=O)N(C)Cc1ccccc1,-2.84% (inactive)
14,CCCCCCCCCCCCN1C(=O)CSC1c1cccnc1 (stereo unspecified),1.06% (inactive)
15,COc1cc(CCC(=O)OCC(=O)Nc2cccc(S(N)(=O)=O)c2)cc(OC)c1OC,1.86% (inactive)
16,C[C@H]1NS(=O)(=O)c2cc(Cl)ccc2O[C@@H]1c1ccccc1,-0.01% (inactive)
17,O=C1CCC/C=C/C[C@@H](CC(=O)N(CCO)Cc2ccccc2)C(=O)NC[C@H](c2ccccc2)O1,-0.44% (inactive)
18,O=C(O)c1ccc(NC(=O)C2CCCCC2)cc1,51.5% (active)
19,COc1ccc(C)cc1NC(=O)CSc1nnc(CC(=O)Nc2ccccc2F)n1C,3.27% (inactive)
20,COc1ccc(SCCN2CCN(CC(C)C)CCC2=O)cc1,-0.91% (inactive)
21,COc1ccc(C(=O)NC(=S)NNC(=O)c2c(-c3ccccc3)noc2C)cc1,99.3% (active)
22,CCc1ccc(NC(=O)CN2C(=O)COc3ccc(S(=O)(=O)N4CCCC4)cc32)cc1,-5.92% (inactive)

row,Compound,activation
1,Oc1ccc(-c2nncn2-c2ccccc2)cc1,0.43% (inactive)
2,CCN(CC)CCCC(C)n1c2nc(=O)[nH]c(=O)c-2nc2cc(Cl)ccc21 (stereo unspecified),192% (active)
3,Cc1ccc(-n2[nH]c(C)c(/C=N/N3C(=O)c4cccc5cccc(c45)C3=O)c2=O)cc1,113% (active)
4,CCCCN1C(N)=NC[C@@H]1CC1CCCCC1,-0.4% (inactive)
5,O=C(NCCN1CCOCC1)C1CCN(S(=O)(=O)c2ccccc2)CC1,-0.1% (inactive)
6,COc1ccc(C(=O)NC(=S)NNC(=O)CCc2ccccc2)cc1,68.5% (active)
7,Cc1cccc(N2CCN(C(=O)c3cnn4c(C(F)F)cc(-c5ccccc5)nc34)CC2)c1C,-0.01% (inactive)
8,COC1=C/C(=C/c2c(N)n3nc(CC(=O)N4CCOCC4)sc3nc2=O)C=CC1=O,9.37% (inactive)
9,CCCCCCc1cc2cc(-c3nnc(-c4ccccc4)o3)c(=O)oc2cc1O,269% (active)
10,Cc1cccn2c(=O)c(/C=C3\SC(=S)N(CC(C)C)C3=O)c(NCCCOC(C)C)nc12,83% (active)
11,CCn1nnnc1SCC(=O)c1ccc(C)cc1C,1.45% (inactive)
12,CC(C)OC(=O)C(C#N)c1nc2ccccc2nc1N1CCN(Cc2ccccc2)CC1 (stereo unspecified),4.17% (inactive)
13,CCCc1ccc(OCC(=O)NNC(=S)NC(=O)c2ccco2)cc1,60.1% (active)
14,Cc1ccc(-c2ccnc3[nH]n(-c4ccccc4)c(=O)c23)cc1,0.1% (inactive)
15,CCCS(=O)(=O)N1CCCC(C(=O)NCCN2CCCCC2C)C1 (stereo unspecified),2.69% (inactive)
16,Cc1cccn2c(=O)c3cc(C#N)c(=NC(=O)c4cccnc4)n(CC4CCCO4)c3nc12 (stereo unspecified),56.4% (active)
17,COc1cc(OC)cc(C(=O)NC(=S)N2CCN(c3ccc(C(F)(F)F)cc3[N+](=O)[O-])CC2)c1,2.06% (inactive)
18,COC(=O)Cc1cc(=O)oc2c(C)c(O)ccc12,2.46% (inactive)
19,O=C(NCCc1c[nH]c2ccccc12)C1CCN(Cc2ccc(Br)cc2)CC1,7.6% (inactive)
20,CCN(Cc1nc2ccccc2c(=O)[nH]1)Cc1cc(=O)oc2cc(C)c(C)cc12,-0.08% (inactive)
